Screening results: PubChem BioAssay, The Scripps Research Institute Molecular Screening Center
This excerpt belongs to a sample that is enriched for hits.
TTR_transcr_act: increases transthyretin transcription. AID 1117267. activation, % at 16.7 µM. 92,000 compounds, 1.3% hits. SH-SY5Y TTR promoter Gaussia luciferase, luminescence; 100% = recombinant luciferase protein wells;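 active = activation above the mean of all tested compounds plus 3 SD, cut at about 9.5% in these data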;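 note: cells exposed to compounds for one day before reading; 0% = median of all test compound wells on the plate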
TTR_inh_HuH7: HuH7 TTR transcription inhibition, counter-screen; inhibition, % at 16.7 µM; shares compounds with TTR_transcr_act; 1,100 compounds, 4% hits; HuH7 TTR promoter-Gaussia luciferase reporter, luminescence;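 active = average inhibition above the solvent-only control wells' mean plus 3 SD, cut at about 15% in these data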;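 note: 0% = cells with DMSO only and 100% = cells with inhibitor control FD; inhibitors lower well luminescence so higher value means more inhibition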
TTR_up_confirm: confirmation of human transthyretin transcription activators. SHSY5Y TTR promoter Gaussia luciferase, luminescence; 100% = purified Lucia enzyme wells, no cells. activation, % at 16.7 µM. shares compounds with TTR_transcr_act. 1,100 tested, under 10 active. AID 1117280;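 active = mean activation above a set limit taken from the earlier primary screen, cut at about 11% in these data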;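 note: 0% = DMSO-treated cells and 100% = recombinant Lucia luciferase without cells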
* marks the source's active call; other numbers are inactive results; . = no result shown.

SMILES TTR_transcr_act TTR_inh_HuH7 TTR_up_confirm
C=CCN1Cc2ccccc2-n2nncc2C1 -1.1 . .
CC(C)(C)C1(CCO)C(=O)NC(=S)NC1=O -0.2 . .
Cc1ccccc1-n1c(O)c(/C=N/c2nccs2)c(=O)[nH]c1=O 0.0 . .
COC(=O)C1=C(c2ccc(F)cc2OCc2ccccc2)C[C@@H]2CC[C@H]1N2C(=O)NCc1ccco1 14.6* -4.9 0.7
O=C(Nc1cccc(Cl)c1)OCC#CCN1CCCC1 7.7 . .
COC(=O)C1=C(c2cc3ccccc3s2)C[C@@H]2CC[C@H]1N2C(=O)NC1CC1 9.0 . .
C[C@H]1[C@@H](c2ccccc2)O[C@@H](c2ccccc2Br)N1C 10.7* -7.9 0.0
